Laboratory results published in article PMC8222333, “AsCas12a ultra nuclease facilitates the rapid generation of therapeutic cell medicines”.
Positions count from the first letter of the chain named.

B1: AGGT (dsDNA)
DNA 1: GCTATCTAGTGCTCAGTACGCACTGAGGTAGGAAACTTCTGGCAGGACCAGGTCATGAGATCGGAAGAGCACACGTCTGAACTCCAGTCA
DNA 2: TGACTGGAGTTCAGACGTGTGCTCTTCCGATCTCATGACCTGGTCCTGCCAGAAGTTTCCTACCTCAGTGCGTACTGAGCACTAGATAGC
RNA: AAUUUCUACUCUUGUAGAUAGGAAACUUCUGGCAGGACC
B2: CCGG (dsDNA)
DNA 1: B1 DNA 1 with A26C, G27C, T29G
DNA 2: B1 DNA 2 with A62C, C64G, T65G
RNA: B1 RNA
B3: CGGG (dsDNA)
DNA 1: B1 DNA 1 with A26C, T29G
DNA 2: B1 DNA 2 with A62C, T65G
RNA: B1 RNA
B4: AGTG (dsDNA)
DNA 1: B1 DNA 1 with G28T, T29G
DNA 2: B1 DNA 2 with A62C, C63A
RNA: B1 RNA
B5: AGTA (dsDNA)
DNA 1: B1 DNA 1 with G28T, T29A
DNA 2: B1 DNA 2 with A62T, C63A
RNA: B1 RNA
B6: ATAA (dsDNA)
DNA 1: B1 DNA 1 with G27T, G28A, T29A
DNA 2: B1 DNA 2 with A62T, C63T, C64A
RNA: B1 RNA
B7: CCTT (dsDNA)
DNA 1: B1 DNA 1 with A26C, G27C, G28T
DNA 2: B1 DNA 2 with C63A, C64G, T65G
RNA: B1 RNA
B8: AGTC (dsDNA)
DNA 1: B1 DNA 1 with G28T, T29C
DNA 2: B1 DNA 2 with A62G, C63A
RNA: B1 RNA
B9: CCCC (dsDNA)
DNA 1: B1 DNA 1 with A26C, G27C, G28C, T29C
DNA 2: B1 DNA 2 with A62G, C63G, C64G, T65G
RNA: B1 RNA
B10: ATGA (dsDNA)
DNA 1: B1 DNA 1 with G27T, T29A
DNA 2: B1 DNA 2 with A62T, C64A
RNA: B1 RNA
B11: CCTA (dsDNA)
DNA 1: B1 DNA 1 with A26C, G27C, G28T, T29A
DNA 2: B1 DNA 2 with A62T, C63A, C64G, T65G
RNA: B1 RNA
B12: CCTG (dsDNA)
DNA 1: B1 DNA 1 with A26C, G27C, G28T, T29G
DNA 2: B1 DNA 2 with A62C, C63A, C64G, T65G
RNA: B1 RNA
B13: CCTC (dsDNA)
DNA 1: B1 DNA 1 with A26C, G27C, G28T, T29C
DNA 2: B1 DNA 2 with A62G, C63A, C64G, T65G
RNA: B1 RNA
B14: ATGT (dsDNA)
DNA 1: B1 DNA 1 with G27T
DNA 2: B1 DNA 2 with C64A
RNA: B1 RNA
B15: AGTT (dsDNA)
DNA 1: B1 DNA 1 with G28T
DNA 2: B1 DNA 2 with C63A
RNA: B1 RNA

Target: dAsCas12a Ultra (Acidaminococcus sp., UniProt U2UMQ6 1-1307, M537R;F870L;D908A;E993A;D1235A)
Experiment: Spec-seq (native PAGE EMSA with sequencing of bound and unbound); 25 mM Tris-HCl pH 7.4, 150 mM KCl, 5 mM MgCl2, 10% glycerol, 1 mM DTT, 40 ng/uL salmon sperm DNA; 400 nM Cas12a, 480 nM crRNA, 50 nM library, 37 C 1 h; native PAGE at room temperature; high values mean tight binding
Conditions: protein: recombinant

| Binder | binding signal |
| --- | --- |
| B1 | -8.68 lnKA |
| B2 | -8.87 lnKA |
| B3 | -8.98 lnKA |
| B4 | -8.77 lnKA |
| B5 | -8.43 lnKA |
| B6 | -8.76 lnKA |
| B7 | -8.97 lnKA |
| B8 | -8.75 lnKA |
| B9 | -8.74 lnKA |
| B10 | -8.29 lnKA |
| B11 | -7.06 lnKA |
| B12 | -7.53 lnKA |
| B13 | -6.9 lnKA |
| B14 | -8.98 lnKA |
| B15 | -8.9 lnKA |

Target: dAsCas12a S542R (Acidaminococcus sp., UniProt U2UMQ6 1-1307, S542R;D908A;E993A;D1235A)
Experiment: as above
Conditions: protein: recombinant

| Binder | binding signal |
| --- | --- |
| B1 | -8.5 lnKA |
| B2 | -8.41 lnKA |
| B4 | -8.41 lnKA |
| B5 | -7.93 lnKA |
| B6 | -8.17 lnKA |
| B7 | -8.32 lnKA |
| B8 | -8.14 lnKA |
| B9 | -4.35 lnKA |
| B10 | -7.95 lnKA |
| B11 | -7.77 lnKA |
| B12 | -8.1 lnKA |
| B13 | -7.68 lnKA |
| B14 | -8.67 lnKA |
| B15 | -8.18 lnKA |

Target: d-enCas12a (Acidaminococcus sp., UniProt U2UMQ6 1-1307, E174R;S542R;K548R;D908A;E993A;D1235A)
Experiment: as above
Conditions: protein: recombinant

| Binder | binding signal |
| --- | --- |
| B1 | -5.71 lnKA |
| B2 | -6.11 lnKA |
| B3 | -6.24 lnKA |
| B4 | -3.79 lnKA |
| B5 | -2.11 lnKA |
| B6 | -5.28 lnKA |
| B7 | -5.69 lnKA |
| B8 | -2.3 lnKA |
| B9 | -1.8 lnKA |
| B10 | -5.35 lnKA |
| B11 | -5.38 lnKA |
| B12 | -5.7 lnKA |
| B13 | -5.18 lnKA |
| B14 | -5.72 lnKA |
| B15 | -4.88 lnKA |

Target: d-enCas12a-Ultra (Acidaminococcus sp., UniProt U2UMQ6 1-1307, E174R;S542R;K548R;M537R;F870L;D908A;E993A;D1235A)
Experiment: as above
Conditions: protein: recombinant

| Binder | binding signal |
| --- | --- |
| B1 | -3.43 lnKA |
| B2 | -3.44 lnKA |
| B3 | -3.42 lnKA |
| B4 | -1.18 lnKA |
| B5 | -0.526 lnKA |
| B6 | -3.12 lnKA |
| B7 | -3.27 lnKA |
| B8 | -0.544 lnKA |
| B9 | -0.387 lnKA |
| B10 | -3.17 lnKA |
| B11 | -2.2 lnKA |
| B12 | -3.13 lnKA |
| B13 | -2.06 lnKA |
| B14 | -3.21 lnKA |
| B15 | -1.91 lnKA |

Target: dAsCas12a E174R (Acidaminococcus sp., UniProt U2UMQ6 1-1307, E174R;D908A;E993A;D1235A)
Experiment: as above
Conditions: protein: recombinant

| Binder | binding signal |
| --- | --- |
| B4 | -8.75 lnKA |
| B5 | -8.14 lnKA |
| B6 | -8.75 lnKA |
| B7 | -8.31 lnKA |
| B8 | -8.31 lnKA |
| B9 | -8.52 lnKA |
| B10 | -8.88 lnKA |
| B11 | -5.98 lnKA |
| B12 | -7.6 lnKA |
| B13 | -6.59 lnKA |
| B15 | -8.38 lnKA |

Target: dAsCas12a K548R (Acidaminococcus sp., UniProt U2UMQ6 1-1307, K548R;D908A;E993A;D1235A)
Experiment: as above
Conditions: protein: recombinant

| Binder | binding signal |
| --- | --- |
| B5 | -8.98 lnKA |
| B8 | -7.9 lnKA |
